Screening data from PubChem.
JMJD2A Tudor: JMJD2A Tudor domain (human) inhibition; O75164; AlphaScreen JMJD2A-Tudor / H3K4me3 peptide binding; Potency, µM (top dose mostly 114 µM), for inactives: at the highest dose activity change, negative = inhibition, most hits filed as inhibitors; 390,000 compounds, 4.4% hits; AID 504339; also: potency is read from the fitted curve at half-maximal effect; % is scaled to controls: 0 for no effect and ±100 for the full control effect; nearly all actives have a fitted effect of over 50% in size
Target sequence (O75164 whole entry, looked up, the tested form may be a part): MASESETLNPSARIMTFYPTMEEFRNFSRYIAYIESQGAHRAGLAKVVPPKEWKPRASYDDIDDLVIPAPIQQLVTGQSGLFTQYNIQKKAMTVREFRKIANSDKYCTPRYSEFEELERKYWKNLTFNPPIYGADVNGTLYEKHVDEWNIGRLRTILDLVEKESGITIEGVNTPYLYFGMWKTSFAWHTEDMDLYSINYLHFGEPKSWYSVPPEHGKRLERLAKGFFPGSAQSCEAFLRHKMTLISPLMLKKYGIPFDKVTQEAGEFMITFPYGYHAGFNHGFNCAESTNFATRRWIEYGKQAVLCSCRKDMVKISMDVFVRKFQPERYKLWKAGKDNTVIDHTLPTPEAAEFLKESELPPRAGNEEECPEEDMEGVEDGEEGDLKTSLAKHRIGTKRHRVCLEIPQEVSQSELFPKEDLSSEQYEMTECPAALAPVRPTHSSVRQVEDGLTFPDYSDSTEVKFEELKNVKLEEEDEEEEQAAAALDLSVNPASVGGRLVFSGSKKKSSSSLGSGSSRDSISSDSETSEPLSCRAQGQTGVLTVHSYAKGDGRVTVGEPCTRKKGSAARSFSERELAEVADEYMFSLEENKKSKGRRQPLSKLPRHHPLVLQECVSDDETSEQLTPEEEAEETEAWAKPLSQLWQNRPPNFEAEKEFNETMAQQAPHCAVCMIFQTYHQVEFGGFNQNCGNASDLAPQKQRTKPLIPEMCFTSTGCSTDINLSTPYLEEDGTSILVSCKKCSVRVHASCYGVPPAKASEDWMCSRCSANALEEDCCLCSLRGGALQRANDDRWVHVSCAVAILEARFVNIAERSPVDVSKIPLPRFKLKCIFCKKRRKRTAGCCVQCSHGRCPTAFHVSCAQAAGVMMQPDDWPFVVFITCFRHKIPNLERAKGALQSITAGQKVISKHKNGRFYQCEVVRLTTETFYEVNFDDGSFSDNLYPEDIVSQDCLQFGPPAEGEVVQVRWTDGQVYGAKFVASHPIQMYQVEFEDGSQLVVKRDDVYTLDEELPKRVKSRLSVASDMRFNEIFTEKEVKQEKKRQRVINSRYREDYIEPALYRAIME
CtBP-E1A blk: blocks the CtBP interaction with E1A; activity change, % (no concentration beside the values); AID 651724; 340,000 compounds, 0.49% hits; AlphaScreen GST-E1A/His-CtBP binding, 1536-well; stronger effect = lower value; in the data active = activity change below about -65%; inconclusive = mostly about -30% to -63%; also: % is scaled to controls: 0 for no effect and ±100 for the full control effect
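In 5 uL wells, 23 nL compound meets equimolar GST-E1A and His-CtBP (5X stock 125 nM each) for 2 h, 37 °C. Beads (5X, 50 ug/mL) then 1 h, 37 °C, dark.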
Six1-Eya2 blk: inhibitors of human Six1/Eya2 interaction. Q15475+O00167. AlphaScreen GST-Six1/His-Eya2 binding, biochemical; stronger effect = lower value. activity change, % (concentration not given with the values). 360,000 compounds, 0.56% hits; in the data active = activity change below about -65%; inconclusive = mostly about -30% to -63%; also: % is scaled to controls: 0 for no effect and ±100 for the full control effect
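Compounds are tested against tagged Six1 and Eya2 proteins bridged by glutathione donor and nickel acceptor beads; after a one-hour incubation at 37 °C without light, AlphaScreen emission is recorded.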
TDP1 inh: inhibitors of human tyrosyl-DNA phosphodiesterase TDP1; Q9NUW8; recombinant TDP1, AlphaScreen DNA substrate cleavage; Potency, µM (highest dose often 130 µM), inactives show top-dose activity change, negative = inhibition, most hits filed as inhibitors; 350,000 compounds, 0.28% hits; also: potency is read from the fitted curve at half-maximal effect; % is scaled to controls: 0 for no effect and ±100 for the full control effect; nearly all actives have a fitted effect of over 40% in size
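Tdp1 1 nM final; 15 min RT w/ cpd; substrate 15 nM, 5 min; beads 10 ug/ml, 10 min; AlphaScreen read. Neg ctrl: no enzyme.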
BAZ2B block: blocks human BAZ2B; AlphaScreen BAZ2B-H3K14Ac peptide displacement; Potency, µM (highest dose often 114 µM), for inactives: top-dose activity change, negative = inhibition, usual class: inhibitors; 360,000 compounds, 4.4% hits; AID 504333; also: potency is read from the fitted curve at half-maximal effect; % is scaled to controls: 0 for no effect and ±100 for the full control effect; nearly all actives have a fitted effect of over 60% in size
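In this displacement format the biotinylated H3(5-23) peptide acetylated at Lys14 serves as ligand at 50 nM, with BAZ2B at 50 nM in PBS pH 7.4 containing 0.01% Tween-20. Donor and acceptor beads are 10 ug/mL final.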
HP1b chromo inh: blocks HP1-beta chromodomain binding to methylated histone tails | P83916 | AlphaScreen HP1-beta / biotin-H3K9me3 peptide binding | Potency, µM (highest dose often 114 µM), for the others: top-dose activity change, negative = inhibition, usual class: inhibitors | 390,000 compounds, 0.56% hits | AID 540317; also: potency is read from the fitted curve at half-maximal effect; nearly all actives have a fitted effect of over 70% in size
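Compound inhibition of the preformed complex between 50 nM HP1-beta and 50 nM biotinylated H3K9me3 peptide was read by AlphaScreen. Buffer was PBS pH 7.4 with 0.01% Tween-20. Incubations ran 30 min at room temperature, with 10 ug/mL donor/acceptor beads.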
* = called active by the depositor; ? = inconclusive; nt = no result given; [ ] = remark or other dose. Rows were chosen to be rich in hits. Some 5.3% of all compounds tested hit in one or more screens of this group. Unless noted, calls follow the shape of the dose curve; as a rule, active = well fitted inhibition curve with a large enough effect; inconclusive = small, poorly fitted or top-dose-only effect; inactive = no such curve, though single readings can be large or run the other way.

SMILES	JMJD2A Tudor	CtBP-E1A blk	Six1-Eya2 blk	TDP1 inh	BAZ2B block	HP1b chromo inh
c1ccc(-c2cnc(SCCN3CCOCC3)n2CC2CCCO2)cc1 (stereo unspecified)	3.5µM*	-3	7	-8%	20µM*	?
O=C(OCC#CCSc1nnc(-c2cccc3ccccc23)o1)c1ccc(C(F)(F)F)cc1	7%	nt	nt	-5%	nt	nt
COc1ccc(-n2nc3c(=O)[nH][nH]c3cc2=O)cc1	?	?	-22	45µM*	32µM*	9%
COc1ccc(C(=O)N/N=C/c2cccc3cccnc23)cc1	56µM*	-93*	-90*	10%	20µM*	27%
S=c1[nH]nc(-c2cccnc2)n1/N=C/C=C/c1ccccc1	7.1µM*	nt	5	7%	-33%	-19%
COc1ccc(C(=O)NC(=S)Nc2ccc(N3CCCC3)cc2)cc1	-19%	-13	-20	8%	-28%	-10%
CC(=O)c1ccc2c(c1)C1C=CCC1C(c1ccncc1)N2 (stereo unspecified)	?	-23	-22	7%	50µM*	-9%
CCCCN(CC)C(=O)CSc1c2c(nc3ccc(Cl)cc13)CCCC2	11%	nt	nt	-2%	nt	41%
Cc1c(Cl)cccc1NS(=O)(=O)c1cc2c(cc1Cl)CCC(=O)N2	-9%	nt	nt	1%	nt	nt
CS(=O)(=O)c1ccccc1-c1nc(-c2cccc(Cl)c2)no1	21%	9	12	0%	14%	58%
CCCCOc1ccc(C2C(=O)N(C3CCCCC3)CC(=O)N2C2CCCCC2)cc1 (stereo unspecified)	-7%	nt	nt	5%	0%	26%
COc1cc(OC)cc(-c2nc3nc(C)c(CCC(=O)Nc4ccc(Cl)cc4)c(C)n3n2)c1	-18%	nt	nt	7%	-2%	15%
CCCCC/C=C\C\C=C/C=C/C=C/[C@@H](SCC(N)C(=O)O)[C@@H](O)CCCC(=O)O (stereo partly specified)	nt	nt	nt	6%	nt	nt
C=CC[n+]1c(-c2ccc(C)cc2)csc1Nc1ccc(NC(C)=O)cc1	?	nt	?	10%	?	14%
Cc1ccc(C)c(OCCCC(=O)NC2CCCCC2)c1	-10%	0	-13	nt	11%	38%
Cc1c(C(=O)NCc2ccccc2)sc2nc3n(c(=O)c12)CCC3	-28%	nt	nt	6%	-38%	-6%
O=C(O)CSc1c2c(nc3cc(C(=O)N4CCOCC4)ccc13)CCCC2	40µM*	-19	-18	0%	71µM*	15%
COc1cc(OC)cc(-c2nc3nc(C)c(CCC(=O)Nc4ccc(C)c(C)c4)c(C)n3n2)c1	-4%	nt	nt	3%	-3%	30%
NC(N)=NCCC[C@@H](N)C(=O)O	nt	nt	nt	-4%	nt	nt
CCOC(=O)NNc1ccc2nonc2c1[N+](=O)[O-]	56µM*	?	?	nt	40µM*	?
C[C@H](NC(=O)c1nc[nH]c1C(=O)NC1CCNCC1)C(=O)OC(C)(C)C	-22%	1	0	1%	50µM*	30%
CCOc1ccc(NC(=O)c2cnn3c2NC(c2ccccc2)=CC3c2cccc(OC)c2OC)cc1 (stereo unspecified)	?	nt	nt	9%	?	-3%
O=C1C=CC(=O)N1Cc1ccccc1	25µM*	-13	7	nt	?	?
O=S(=O)(Nc1ccc(N2CCCCC2)cc1)c1ccc(F)c(F)c1	?	-24	-26	8%	32µM*	-37%
CC(=O)N1CCc2c(sc3nc(SCC(N)=O)n(-c4ccc(F)c(Cl)c4)c(=O)c23)C1	-11%	nt	nt	6%	-2%	18%
SMILES	JMJD2A Tudor	CtBP-E1A blk	Six1-Eya2 blk	TDP1 inh	BAZ2B block	HP1b chromo inh
CCCCNC(=O)C1CCC(Cn2c(=O)c3sccc3n(CC(=O)N3CCCC3)c2=O)CC1 (stereo unspecified)	-9%	nt	nt	7%	17%	107%
CCCCN(CC)C(=O)C1CCCN(c2ncnc3c2nc2n3CCCCC2)C1 (stereo unspecified)	-13%	nt	nt	2%	2%	10%
Nc1ccc(C2=Nc3cccc4cccc(c34)N2)cc1	-23%	nt	-7	-6%	50µM*	25%
Cc1ccccc1C(=O)Nc1nnc(-c2ccco2)o1	50µM*	17	-16	11%	50µM*	39%
Cc1ccc(-n2nc(C)c3c2OC(N)=C(C#N)C3c2ccc(C)o2)cc1 (stereo unspecified)	11µM*	-2	-1	12%	10µM*	-26%
CCC(=O)N1c2ccccc2CC1C(=O)NCc1cccc(C)c1 (stereo unspecified)	-9%	nt	nt	-6%	-4%	18%
Cc1ccc(/C=N/c2sc3c(c2C#N)CCCCC3)o1	56µM*	-12	-30	8%	28µM*	?
Cc1ccc(NS(=O)(=O)c2ccc3c(c2)N(C)C(=O)CO3)cc1C	-3%	nt	nt	1%	nt	nt
CCOC(=O)c1cc(S(=O)(=O)Nc2ccc(OC(F)(F)F)cc2)[nH]n1	?	nt	nt	7%	50µM*	2%[57 µM]
Cc1cccc(C)c1NCc1n[nH]c(=S)n1-c1ccccc1	40µM*	10	-3	-2%	-25%	23%
Cc1ccc(CN2CCSc3ccc(C(=O)NCc4cccnc4)cc32)cc1	40µM*	-8	-14	8%	?	-5%
CCn1c(CC(=O)Nc2ccccc2OC)nnc1SCC(=O)Nc1ccccc1F	-3%	1	4	-3%	-13%	47%
O=C(O)CN1C(=O)/C(=C/c2ccc(-c3cccc(Cl)c3)o2)SC1=S	?	nt	nt	5%	nt	nt
Cn1c(SCC(=O)c2ccc(O)c(O)c2)nnc1-c1cccs1	25µM*	-8	-6	-11%	50µM*	-5%
S=C1NCCNC(=S)NCCOCCOCCN1	40µM*	-3	5	0%	-17%	-9%
CCCNC(=O)OC[C@H]1O[C@@H](CCO/N=C2/C[C@@H](O)[C@@H](O)[C@@H]3[C@@H]4C(=O)N(CC)C(=O)[C@H]4CC[C@@H]23)C=C[C@@H]1Oc1ccc(OC)cc1	nt	nt	nt	8%[21 µM]	nt	nt
Cn1cccc1CC(=O)N/N=C/C=C/c1ccco1	?	0	?	5%	56µM*	?
Cc1cc([N+](=O)[O-])nn1CC(=O)N/N=C/c1ccccc1O	-32%	?	-92*	10%	-30%	26%
O=C(Nc1ccc(Oc2ccc(NC(=O)c3ccco3)c(NC(=O)c3ccco3)c2)cc1)c1ccco1	-23%	6	-5	7%	-21%	5µM*
